Reference: PubChem BioAssay AID485 (The Scripps Research Institute Molecular Screening Center, 2006)
The campaign covered roughly 170,000 compounds. About 460 (0.27%) were called active. The entries come from a sample that favours actives as a whole. Values without a mark were called inactive.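 The calls were made as follows: active = inhibition above the plate cutoff, the mean inhibition of test wells on that plate plus 3 SD (cut at about 28% in these data); inactive = the rest.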

Target: Sphingosine 1-phosphate receptor 3 (Homo sapiens) (UniProt Q99500)
Sequence (Q99500 whole entry, looked up): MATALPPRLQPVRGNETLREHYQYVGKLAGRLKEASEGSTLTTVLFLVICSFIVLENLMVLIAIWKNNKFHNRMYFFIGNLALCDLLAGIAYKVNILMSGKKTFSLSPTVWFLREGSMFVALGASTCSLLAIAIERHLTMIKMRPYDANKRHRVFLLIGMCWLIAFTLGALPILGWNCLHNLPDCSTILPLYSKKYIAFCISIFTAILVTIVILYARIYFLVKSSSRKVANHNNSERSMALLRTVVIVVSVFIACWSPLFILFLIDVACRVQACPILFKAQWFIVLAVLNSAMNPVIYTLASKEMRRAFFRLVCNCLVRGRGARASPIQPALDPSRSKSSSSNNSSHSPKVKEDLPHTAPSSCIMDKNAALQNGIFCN
Assay: S1P3 receptor antagonists, primary screen, cell-based (AID 485);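 also: cells challenged with S1P at its EC80 of 0.8 µM; blue over green emission ratio from cleaved BLA substrate after 4 h stimulation; 0% = S1P-stimulated wells and 100% = unstimulated DMSO-only wells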
Conditions: CHO S1P3 NFAT-BLA reporter, FRET fluorescence, antagonist mode; at 4.98 µM; active compounds read high

| SMILES | inhibition |
| --- | --- |
| Cn1cccc1-c1nc2ccccc2n1C | -6.38% |
| Cc1ccc(S(=O)(=O)N(C)C)cc1NC(=O)c1n[nH]c(=O)c2ccccc12 | -6.86% |
| O=C(Cc1ccccc1)NCc1ccc(F)cc1 | -11% |
| Cc1ccc(NC(=O)CN(C)CC(=O)Nc2cccc(F)c2)cc1[N+](=O)[O-] | 29.9% (active) |
| CCOC(=O)N1CCN(c2c(NCCN3CCN(c4ccccc4F)CC3)c(=O)c2=O)CC1 | -1.55% |
| CC12CN3CCN(CC(C3)/C1=N\NC(=O)c1ccccc1N)C2 | -5.45% |
| CC(=O)NC(=S)NNC(=O)c1ccc(Br)cc1 | -11.1% |
| CCOC(=O)C1=C(c2ccccc2)NC(=S)NC1c1ccc(Cl)cc1 (configuration not stated) | -1.74% |
| COc1cc(NS(=O)(=O)c2ccc(NC(=O)c3ccc(S(=O)(=O)N4CCCCC4)cc3)cc2)ncn1 | -13.9% |
| O=C(O)CC12CC3CC(C1)CC(n1ncc(NCc4ccc(F)cc4)c(Cl)c1=O)(C3)C2 | -16.8% |
| CC1C(=O)NC(=O)C1c1ccccc1 (configuration not stated) | 5.96% |
| COc1ccc(NS(=O)(=O)c2ccc(Oc3c(C#N)cccc3C#N)cc2)cc1 | 1.93% |
| COc1cccc(CC2(CO)CCCN(Cc3nc(-c4cccs4)oc3C)C2)c1 (configuration not stated) | -7.51% |
| COc1ccc(NC(=S)Nc2ccccc2Cl)cn1 | 4.46% |
| O=C(CSc1nc2ccccc2[nH]1)c1cccs1 | -5% |
| CC1=NNC(=O)C1CC(=O)N/N=C/c1ccncc1 (configuration not stated) | -24.4% |
| OCCC1CN(Cc2ccccc2-c2ccco2)CCN1Cc1ccsc1 (configuration not stated) | -6.06% |
| COc1ccc(N2CCN(C(=O)/C(C#N)=C/c3ccccc3)CC2)cc1 | -0.3% |
| CSc1ccc(CN(C)CC(=O)NCc2ccc(F)cc2)cc1 | 30.2% (active) |
| O=C(NCc1nnc(SCC(=O)N2CCCc3ccccc32)o1)c1ccccc1F | -7.71% |
| Cc1ccc(-n2ncc3c(N4CCN(c5ccc(F)cc5)CC4)ncnc32)c(C)c1 | 27.2% |

| SMILES | inhibition |
| --- | --- |
| O=C(Nc1ccccc1Cl)c1ccc2nsnc2c1 | 0.3% |
| Oc1c(Br)cc(/C=N/NC(=S)NCC2CCCO2)cc1Br (configuration not stated) | 0.61% |
| COc1ccc(N2CCN(C(=S)Nc3ccc(S(N)(=O)=O)cc3)CC2)cc1 | 6.19% |
| O=C(CS(=O)(=O)Cc1ccccc1)NCC1CCCO1 (configuration not stated) | 9.8% |
| CN(C)CCCN(Cc1cc2cc3c(cc2[nH]c1=O)OCCO3)C(=O)NC1CCCCC1 | -12.8% |
| CCOC(=O)c1c(N)sc2c1CCCC2=O | 8.9% |
| CCOC(=O)c1oc2c(CN3CCN(CCO)CC3)c(O)c(CC)cc2c(=O)c1-c1nc2ccccc2s1 | -10.5% |
| CN(C)c1ccc(NC(=O)CSc2n[nH]c(-c3ccco3)n2)cc1 | -1.38% |
| CCCc1ccc(C(=O)[C@@H]2[C@@H](C(C)=O)N3c4ccc(F)cc4C=C[C@@H]3[C@@]23C(=O)Nc2ccccc23)cc1 | 3% |
| CCOC(=O)CC1C(=O)NCCN1c1nc2c(C)cccn2c(=O)c1/C=C1\SC(=S)N(C(C)CC)C1=O (configuration not stated) | 29.7% (active) |
| CCOc1ccc(/C=C2\SC(=S)N(NC(=O)c3ccncc3)C2=O)cc1OC | 6.85% |
| O=C(Nc1ccccc1)Nc1nc2ccccc2s1 | 6.66% |
| Cc1cc(C)nc(Nc2cc([N+](=O)[O-])ccc2C)n1 | 11.2% |
| O=C(Nc1cccc2c1N(C(=O)c1ccco1)CCC2)c1ccco1 | -8.57% |
| Cc1cc(=O)oc2cc(OCCC[n+]3ccccc3)ccc12 | 0.67% |
| CCOc1ccc2sc(NS(=O)(=O)c3ccc(N)cc3)nc2c1 | -8.22% |
| COc1ccccc1NC(=O)c1c(Br)cnn1C | 2.9% |
| COc1ccccc1-n1c(SCC(=O)O)nc2sc3c(c2c1=O)CCC3 | -7.86% |
| CCOC(=O)c1cn(CC)c2cc(F)c(F)cc2c1=O | 1.3% |
| O=C(NCC(c1cccs1)N1CCOCC1)c1cc(-c2ccccn2)nc2ccccc12 (configuration not stated) | -2.5% |
| CCc1cc(CNC(=O)CC2C(=O)NCCN2Cc2ccccc2C(F)(F)F)on1 (configuration not stated) | -1.82% |

| SMILES | inhibition |
| --- | --- |
| Cn1c(S(=O)(=O)O)nc2ccccc21 | -12.4% |
| CCCN(CCC)CC(O)COc1ccccc1C(=O)Nc1ccccc1 (configuration not stated) | -9.63% |
| C=CCOC(=O)C1=C(C)N=C2SCCC(=O)N2C1/C=C/c1ccccc1OC (configuration not stated) | -1.87% |
| CC(=O)c1c(C)[nH]c(C(=O)COC(=O)c2cccc(S(=O)(=O)N(C)c3ccccc3)c2)c1C | 37.9% (active) |
| COc1ccc(NC(=O)C2CCC(CNc3c(N4CCCCC4)c(=O)c3=O)CC2)c(OC)c1 (configuration not stated) | -5.91% |
| CC(=O)Nc1cccc(C(=O)Nc2nc(C)cs2)c1 | -16.1% |
| CCC(C)N(C(=O)COC(=O)C1C(C(=O)OC)=C(C)NC(C)=C1C(=O)OC)C1CCS(=O)(=O)C1 (configuration not stated) | -2.76% |
| CC(=O)Nc1ccc(C(=O)/C=C/c2ccc[nH]2)cc1 | 0.84% |
| CCc1ccc(C(=O)OCC(=O)NCC(F)(F)F)cc1 | -9.42% |
| O=C(Cn1cnc2cc([N+](=O)[O-])ccc2c1=O)NC(=O)NCc1ccccc1 | -4.47% |
| COc1ccc(CC(=O)N[C@@H](CCSC)c2nc3ccccc3[nH]2)cc1 | -1.34% |
| O=C(N/N=C/c1c[nH]c2ccccc12)c1cc2ccccc2o1 | -11.5% |
| Cc1ccc(SCCN2C(=O)NC(C)(C)C2=O)cc1 | -2.4% |
| Nc1ccc(SCCN2C(=O)c3ccccc3C2=O)cc1 | 91.7% (active) |
| CCOC(=O)C1=C(C)N=C2c3ccccc3C(=O)C2C1c1ccc(Br)cc1 (configuration not stated) | 60% (active) |
| Cc1cc(=O)oc2cc(OCC(=O)Nc3nnc(C4CC4)s3)ccc12 | 6.03% |
| O=C(NNC(=O)c1ccccc1[N+](=O)[O-])Nc1ccccc1C(F)(F)F | -5.24% |
| O=C(NCc1ccco1)C1CCCN1S(=O)(=O)c1ccccc1C(F)(F)F (configuration not stated) | 5.85% |
| O=C(N/N=C/c1coc2ccccc2c1=O)c1cc2ccccc2o1 | 30.4% (active) |
| S=C(NCCc1ccccc1)NCC1CCCO1 (configuration not stated) | 29.2% (active) |
